Hit rate of the full screen: of about 48,000 compounds, about 13,000 (27%) showed an effect of 50% or more. Some of the results follow.

The subject of the test is Wolbachia pipientis. Description: Anti-Wolbachia Cell-Based Screen. Format: functional. The arrangement: scale not given: in the data most compounds retested in dose-response had high values. The note with it: 5 µM.
Take `CC(C)c1nnc2n1CCN(C(=O)c1ccc(OCC(N)=O)cc1)C2`: the “Percent Effect” value is recorded as -11.93%. On to `Cc1nc(C)n(CC2CCCN2c2ncnc3sc(C)c(C)c23)n1` (configuration not stated), for which the “Percent Effect” value came out at 109.1%. Turning to `COc1ncccc1CNC(=O)CN1CCCCCC1=O`, the “Percent Effect” value is listed as -54.83%.

As to `CS(=O)(=O)NCCCn1ccc2ccccc21`, the “Percent Effect” value was 3.407%. `CCn1ccnc1CN1CCOC(CNc2cccnn2)C1` (configuration not stated): the “Percent Effect” value came out at 10.18%. In the case of `Cc1c(NCc2ccccc2C#N)cccc1S(=O)(=O)NC1CC1`, the “Percent Effect” value was 7.829%. For `C[C@H]1CN(c2ccccn2)C[C@@]12CCN(c1cccnc1)C2=O.O=C(O)C(F)(F)F.O=C(O)C(F)(F)F`, the “Percent Effect” value is listed as 96.67%. As to `c1cncc(CN2CCC(c3ccnc4nccn34)C2)c1` (configuration not stated), the “Percent Effect” value turned out to be 122.6%. With `c1ccc(Cc2noc(-c3ccc(NCC4COCCO4)nc3)n2)cc1` (configuration not stated), the “Percent Effect” value is on record as 114.1%. On to `NC(=O)c1ccc(N2CCCCC2)c(NC(=O)c2cc(Br)ccc2Cl)c1`, for which the “Percent Effect” value was 10.69%. For `CN(C)C(=O)Cc1nc(CN2CCCC2Cn2cncn2)cs1` (configuration not stated), the “Percent Effect” value was -5.183%. Regarding `Cc1ccc(NC(=O)CN2CCOCC2)c(F)c1`, the “Percent Effect” value is reported as 133.3%. As for `CC(C)COCCC(=O)Nc1c(-c2ccc(F)cc2)ncn1C`, the figure is 34.39%. Regarding `O=C(NCCc1cccs1)N1CCCC2(CCC(=O)N(C3CC3)C2)C1` (configuration not stated), the “Percent Effect” value is on record as -0.08952%. As for `CC(C)N1CCC2(CCCN(Cc3ccc(F)cc3)C2=O)C1` (configuration not stated), the figure is -24.02%. For the molecule `CCn1c(CNC(=O)Nc2nc(C)c(C)o2)nc2ccccc21`, the “Percent Effect” value is on record as 89.34%.

Take `Cc1nc(N2CCN(C)CC2)ncc1C(=O)N1CCCCCC1`: the “Percent Effect” value worked out at 100.3%.

For the molecule `Cn1ncnc1CNC1CCc2cc(Cl)ccc21` (configuration not stated), the “Percent Effect” value is given as -6.658%. Turning to `COc1ccc(NC(=O)N2CCCCC2c2ncc[nH]2)cc1` (configuration not stated), the “Percent Effect” value was found to be 18.67%. As for `NC(=O)CN1CC[C@@]2(O)CCCC[C@H]2[C@@H]1c1ccc2c(c1)OCO2`, the “Percent Effect” value was 128.7%. In the case of `CCS(=O)(=O)N1Cc2nccn2CC(COc2cccnc2)C1` (configuration not stated) it was -25.66%.

On to `Cc1cc(C(=O)OCC2CCCN2C(N)=O)c(C)o1` (configuration not stated), for which the “Percent Effect” value is recorded as -25.43%. Take `Cc1ccc(N2CCN(C(=O)CCC(F)(F)F)C(C)C2)cc1` (configuration not stated): the “Percent Effect” value is recorded as 17.59%. As to `COCCC1(CO)CCCN(Cc2ccc(C#N)cc2)C1` (configuration not stated), the “Percent Effect” value is 0.3825%.

`CC(=O)Nc1c(C)noc1/C=C\c1ccc(S(=O)(=O)NC2CC2)cc1`: the “Percent Effect” value amounted to 127.5%.

Consider `O=C(Cn1cccn1)N1CCC(Cn2cc(-c3ccsc3)nn2)CC1`, for which the “Percent Effect” value was 4.923%.

As to `COc1ncccc1CN1CCC2(CCCN2S(C)(=O)=O)CC1.O=C(O)C(F)(F)F.O=C(O)C(F)(F)F`, the “Percent Effect” value is reported as 2.287%. As for `CC(=O)N1CCCC(c2nccnc2-c2ccc(CO)cc2)C1` (configuration not stated), the figure is 179.5%; as for `Cc1nc(CCN)cc(N2CCOc3ccc(Cl)cc3C2)n1`, 10.69%. For `Cc1noc(C)c1CN(C)C(=O)NC1CCN(C2CC2)CC1`, the “Percent Effect” value is given as -39.67%. Turning to `Cc1cnc(N2CCC3(CCC(C(=O)NC(C)C)OC3)CC2)nc1` (configuration not stated), the “Percent Effect” value is given as -9.523%. In the case of `CS(=O)(=O)NC1CCN(Cc2coc(-c3ccccc3)n2)CC1`, the “Percent Effect” value is -0.3699%. Consider `Cc1ccc2c(n1)N(C)CCN(C(=O)NC(C)C)C2.O=C(O)C(F)(F)F`, for which the “Percent Effect” value is given as -4.064%.

As for `COCCOC(=O)N1CCn2nc(CN(C)Cc3nccs3)cc2C1`, the “Percent Effect” value amounted to 91.56%. In the case of `CCn1ncc2c1C(COC)CN(S(=O)(=O)N(C)C)C2.O=C(O)C(F)(F)F` (configuration not stated) it was -1.525%; in that of `CC(C)[C@@H]1CN(C2CCN(Cc3ccccc3)CC2)C[C@H]1NS(C)(=O)=O`, 57.6%; in that of `Cn1cc(-c2nc3c(cc2C(=O)O)CCN(C(=O)C2CC2)CC3)cn1.O=C(O)C(F)(F)F`, -6.455%. Regarding `O=C(Cc1cn2ccccc2n1)N1CCCC(n2ccnc2)C1` (configuration not stated), the “Percent Effect” value is reported as 115.6%. As for `CCc1nccn1CCCn1ccnc1-c1[nH]cnc1C`, the “Percent Effect” value was 10.91%. Regarding `CN(C)C1(CNC(=O)Cc2ccc(F)cc2)CCOCC1`, the “Percent Effect” value came out at -8.041%. For `CCn1ccnc1CN1CCN(CCC(=O)NC(C)(C)C)CC1C` (configuration not stated), the “Percent Effect” value is listed as -7.568%. Take `CCN(CC)S(=O)(=O)NC(C)C(=O)N(C)C` (configuration not stated): the “Percent Effect” value is given as -9.888%. With `COc1ccc(CN(C)C2CCN(C(=O)C(C)C)CC2)c2cccnc12`, the “Percent Effect” value is listed as -16.31%. Take `O=C(O)C(F)(F)F.O=C(O)C(F)(F)F.c1cnc(N2CCOC3(CCCN(c4cnccn4)C3)C2)nc1` (configuration not stated): the “Percent Effect” value stood at -4.65%.

On to `Cc1cccc(C(=O)N(CC(=O)O)CC(C)C)c1`, for which the “Percent Effect” value is given as 94.29%. On to `C[S+]([O-])c1ccc(NC(=O)CC2=CCCCC2)cc1` (configuration not stated), for which the “Percent Effect” value is -2.422%. As for `N#Cc1ccc(NCc2cccc(COC3CCOCC3)c2)nc1`, the “Percent Effect” value came out at -4.004%. Consider `CC(=O)N1CCN(CC2CCOc3ccccc3C2)CC1` (configuration not stated), for which the “Percent Effect” value turned out to be -15.11%. Consider `COc1ccccc1CN(Cc1cccnc1)Cc1c[nH]c(C)n1`, for which the “Percent Effect” value came to -35.67%. As for `O=C(c1cnccn1)N1CCC2(CCN(Cc3ccsc3)C2)CC1`, the figure is 113.3%; as for `Cc1cc(C(=O)N2C[C@@H]3COC[C@]3(c3nnc(C4CC4)o3)C2)on1`, -20.3%; as for `Cn1ccc(C(=O)NC2CCC23CCN(C(=O)c2ccnnc2)CC3)c1` (configuration not stated), 9.055%. As to `Cc1ccc(-c2cc(C(=O)N3CCCC3c3cccnc3)[nH]n2)o1` (configuration not stated), the “Percent Effect” value is -6.11%.

Regarding `Cc1cccc(NC(=O)c2cccc(OCc3nnnn3C)c2)n1`, the “Percent Effect” value was 73.29%.

Turning to `CCOCCN1CCN(CC(=O)NC2(C#N)CCCC2)CC1C` (configuration not stated), the “Percent Effect” value is 0.8038%.

As for `CCN(CC)C(=O)Cn1ccc2cc(NC(=O)C3CCCO3)ccc21` (configuration not stated), the “Percent Effect” value is given as -12.1%. Consider `C[C@@H]1CN(C2CCN(c3ccccc3F)CC2)CC[C@]1(C)O`, for which the “Percent Effect” value is -26.42%. As for `O=C(CSCC1CC1)N1CCCN(Cc2ccc(F)cc2)CC1`, the figure is 113.6%. `CNC(=O)N1CCC2(COCc3c(C)nc(NCc4ccco4)nc32)C1` (configuration not stated): the “Percent Effect” value is listed as -16.5%. Take `Cc1nc(CN2CCC3(C2)CN(C(=O)c2ccc[nH]2)C3)cs1`: the “Percent Effect” value was 122.8%. `CC(C)CN1C[C@H](COCc2ccccc2)Oc2ncccc2C1=O`: the “Percent Effect” value is 89.35%. As to `Cc1c(O)oc(-c2ccc(Br)cc2)nc1=O`, the “Percent Effect” value is given as -7.091%. For the molecule `COCCCOC1CN(C(=O)c2[nH]nc3c2CCCC3)C1`, the “Percent Effect” value is -6.811%.

For the molecule `CN(C)C(=O)CN1CCc2ncnc(NC3CCC3)c2CC1.O=C(O)C(F)(F)F`, the “Percent Effect” value turned out to be 114.3%.

On to `Cc1nc2c(s1)C(N(C)C(=O)NCCCC(C)(C)CO)CCC2` (configuration not stated), for which the “Percent Effect” value is reported as -8.844%. Turning to `Cc1cc(C)c(C(=O)N2CCc3c(ncn3CCc3ccccc3)C2)[nH]1`, the “Percent Effect” value is listed as -5.733%. With `COCCN1CCCC(CCCc2ccccn2)(C(N)=O)C1` (configuration not stated), the “Percent Effect” value was 100.6%. Take `CNC(=O)c1ccc(C(=O)N2CCCC(n3nc(C)cc3C)C2)cn1` (configuration not stated): the “Percent Effect” value is 97.01%. In the case of `CC(C)Cc1noc(CN2CCN(CCO)CC2)n1`, the “Percent Effect” value is on record as -13.58%. In the case of `CC(C)n1c(C2CCCN(CC(N)=O)C2)nc2ccccc21` (configuration not stated), the “Percent Effect” value is -123.1%. Turning to `O=C(O)c1ccc(S(=O)(=O)Nc2cccc(CC(F)(F)F)c2)c(F)c1`, the “Percent Effect” value is given as -7.999%.

With `Cc1nc(C)c(CNC[C@@]2(COc3cccnc3)C[C@@H](O)[C@@H](O)C2)s1.Cl.Cl`, the “Percent Effect” value is on record as 0.5308%. For the molecule `CCOc1cc(F)ccc1NC(=O)NCC(c1cnn(C)c1)N(C)C` (configuration not stated), the “Percent Effect” value is reported as 4.743%. As to `Cc1cc(NCC(=O)N(C)CC(F)(F)F)c(C(N)=O)cc1F`, the “Percent Effect” value amounted to -3.816%. Take `CC(NC(=O)CCn1cccn1)c1cccs1` (configuration not stated): the “Percent Effect” value is reported as -33.21%.

On to `CCN1CCn2c(C)cnc2C12CCN(C(=O)CC(C)C)CC2.O=C(O)C(F)(F)F.O=C(O)C(F)(F)F`, for which the “Percent Effect” value was -11.73%. For the molecule `CCc1ncc2c(n1)CN(Cc1nc(-c3cccs3)no1)CC2`, the “Percent Effect” value worked out at 94.19%.

Turning to `Cc1cc(S(=O)(=O)N2CCCc3cc(F)cc(F)c32)sc1C(=O)O`, the “Percent Effect” value is 6.843%. Turning to `CC(=O)N1CCN(c2cc(CCN)nc(C3CC3)n2)CC1.Cl`, the “Percent Effect” value was determined as 89.11%. Regarding `CN(C)c1nccc(CNS(=O)(=O)c2cc(Cl)cc(Cl)c2)n1`, the “Percent Effect” value is recorded as -1.753%. On to `O=c1n(CCSCc2ccccc2Cl)nc2ccccn12`, for which the “Percent Effect” value is given as 6.647%. Take `Cc1ccnc(OCC(=O)N2CCCC2)n1`: the “Percent Effect” value is 98.39%.

Regarding `Cc1cc(NC(=O)CNC(C)(C)c2ccc3c(c2)OCCO3)no1`, the “Percent Effect” value is reported as -9.405%.

With `O=C(O)c1ccnc(-c2ccnc(N3CCCCCC3)n2)c1`, the “Percent Effect” value was -0.3436%. Regarding `Cc1cccc(C(C)NCC2CCS(=O)(=O)CC2)c1` (configuration not stated), the “Percent Effect” value is reported as -4.903%. For the molecule `Cc1cc(N2CCOCC2)ccc1NC(C)c1nc(C(C)(C)C)no1` (configuration not stated), the “Percent Effect” value stood at 111.3%. For the molecule `Cc1nn(C)c(N(C)C)c1CNC(C)COc1ccc(F)cc1F` (configuration not stated), the “Percent Effect” value is 105.9%. For the molecule `Cn1ncc(C(=O)O)c1C(=O)Nc1nc2ccccc2s1`, the “Percent Effect” value came out at 107.6%. As for `Cc1ccc(N2CCCC(NCC(=O)Nc3cc(C)no3)C2)nn1` (configuration not stated), the figure is 8.409%; as for `CC(C)(CO)Nc1ccc(-c2nc(-c3ccccc3F)no2)cn1`, -13.37%; as for `CC(C)C(=O)N1CCC(c2c(C(N)=O)sc3ccccc23)C1` (configuration not stated), 99.6%. In the case of `c1csc(CCN2CCCC2c2noc(C3CC3)n2)c1` (configuration not stated), the “Percent Effect” value is recorded as -13.07%. For `Nc1ccnc(C(=O)N2CCCC3(CCC(=O)N(C4CCCC4)C3)C2)c1` (configuration not stated), the “Percent Effect” value was 1.558%. As for `CC(C)Oc1cccc(-c2nc3c([nH]2)CCCNC3=O)c1`, the “Percent Effect” value turned out to be 99.49%. On to `CCCOc1ccc(C(=O)N2C[C@@H](CN3CCCC3)[C@@H](CO)C2)cc1Cl`, for which the “Percent Effect” value was 0.3871%. On to `CCN(CC(=O)NC(C)(C)C)Cc1cccc2c1OCCO2`, for which the “Percent Effect” value is given as -0.7065%.

`O=S(=O)(NCCn1ccc(-c2ccncc2)n1)C1CC1`: the “Percent Effect” value is listed as -3.151%. As to `O=C(NCCn1nc2ccccn2c1=O)c1cccc2[nH]ncc12`, the “Percent Effect” value is on record as -8.467%.

In the case of `COCCNC(=O)C1CN(Cc2csc(C)n2)Cc2ccnn2C1.O=C(O)C(F)(F)F` (configuration not stated), the “Percent Effect” value is reported as 0%. As for `O=C1CC2(CCN(C(=O)c3ccccn3)CC2)Oc2c(Br)cc(Br)cc21`, the “Percent Effect” value amounted to 106.1%. With `Cc1ccc(N(CC(=O)NCc2nnc3n2CCC3)S(C)(=O)=O)cc1`, the “Percent Effect” value stood at -5.606%. On to `CC(C)(C)c1nnc(CN2CCN(C(=O)CC3CCCCC3)CC2)o1`, for which the “Percent Effect” value is listed as -4.944%.

Values taken from ChEMBL document CHEMBL3988442, “University of Dundee, Small-Polar-MMV Screening Library” (2021).
